Consider 40 compounds from PubChem BioAssay AID2588 (National Center for Advancing Translational Sciences (NCATS), 2010).

“And” between values parts separate entries of the source, which are not always exact repeats. Identical values can stand only once. Inconclusive results are not listed. The source made the active and inactive calls. The call rests on the fitted dose curve; in most records, active means well fitted inhibition curve with a large enough effect; inconclusive means small, poorly fitted or top-dose-only effect, or effect the other way; inactive means flat fitted curve, though single readings scatter.

Sequence of Lysosomal acid glucosylceramidase (Homo sapiens) (P04062 whole entry, looked up): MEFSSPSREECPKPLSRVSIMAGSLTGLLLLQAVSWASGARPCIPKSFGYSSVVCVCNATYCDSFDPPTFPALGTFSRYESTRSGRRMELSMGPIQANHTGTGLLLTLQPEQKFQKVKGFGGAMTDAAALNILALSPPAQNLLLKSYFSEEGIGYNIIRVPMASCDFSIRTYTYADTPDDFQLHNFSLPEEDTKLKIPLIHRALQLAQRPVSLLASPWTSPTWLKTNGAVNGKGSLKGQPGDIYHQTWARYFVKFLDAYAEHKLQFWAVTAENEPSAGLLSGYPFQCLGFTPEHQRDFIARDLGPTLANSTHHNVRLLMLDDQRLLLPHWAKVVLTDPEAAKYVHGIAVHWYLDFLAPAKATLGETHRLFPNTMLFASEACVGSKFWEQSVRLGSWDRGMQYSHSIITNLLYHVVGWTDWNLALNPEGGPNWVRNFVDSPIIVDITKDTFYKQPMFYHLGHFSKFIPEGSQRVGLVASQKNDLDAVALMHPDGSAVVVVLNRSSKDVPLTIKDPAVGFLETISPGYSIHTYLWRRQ

This test concerns the target Lysosomal acid glucosylceramidase (Homo sapiens) (UniProt P04062). Kind of test: qHTS Assay for Inhibitors and Activators of N370S glucocerebrosidase as a Potential Chaperone Treatment of Gaucher Disease: Activity in Non-Mutant Spleen Homogenate Using a Red Fluorescent Substrate. As to conditions: red fluorogenic substrate GCase activity; series mostly up to 50.2 µM. An excerpt:
NIH Chemical Genomics Center [NCGC]
NIH Molecular Libraries Probe Production Centers Network [MLPCN]
Assay Submitter (PI): Wei Zheng
Glucocerebrosidase (GC) catalyzes the hydrolysis of beta-glucocerebroside to glucose and ceramide in lysosomes. Mutations in the glucocerebrosidase gene result in Gaucher disease, an autosomal recessive lysosomal storage disorder. Many of the mutations encountered in patients with Gaucher disease are missense alterations that may cause misfolding, decreased stability and/or mistrafficking of this lysosomal protein. […] These inhibitors include iminosugar analogs and three non-iminosugar inhibitors identified from a previous HTS of 62,000 compounds with the wild type recombinant enzyme. However, the enhancement of enzyme activity by the chaperone action of an enzyme inhibitor must be balanced against the direct inhibition of the enzyme. An enzyme activator could also function as a chaperone by binding to the enzyme and helping to correct its misfolding and mistrafficking. While activators for GC have not yet been identified, they may have better therapeutic potential than inhibitors. Therefore the discovery and development of chemical activators may provide a new strategy for the chaperone therapy.
We have optimized a new assay using N370S mutant GC derived from the spleen of a Gaucher patient. […] In addition, the MLPCN compound library has expanded, which increases the chance of finding new and better probes.
This confirmation assay tests for compound activity in spleen homogenate containing wildtype enzyme using an alternate resorufin-based substrate.
NCGC Assay Protocol Summary:
This is a fluorogenic enzyme assay with resorufin-beta-D-glucopyranoside as the substrate and wildtype glucocerebrosidase from human spleen homogenate as the enzyme preparation. Upon the hydrolysis of this fluorogenic substrate, the resulting product, […] which can be detected by a standard fluorescence plate reader. Data were normalized to the controls for basal activity (without enzyme) and 100% activity (with enzyme). The AC50 values were determined from concentration-response data modeled with the standard Hill equation.
Assay buffer: 50 mM citric acid (titrated with potassium phosphate to pH 5.0), 100 mM potassium chloride, 10 mM sodium chloride, 1 mM magnesium chloride, 0.01% Tween-20.
1536-well assay protocol:
(1) Add 2 ul/well of spleen homogenate (27 ug final)
(2) Add 23 nL compounds in DMSO solution. The final titration was 0.5 nM to 58 uM.
(3) Add 2 ul of substrate (1 mM final)
(4) Incubate at 37C for 40 min.
(5) Add 2 ul stop solution (1M NaOH and 1M Glycine mixture, pH 10)
(6) Detect the assay plate in a ViewLux plate reader (PerkinElmer) with Ex=365 nm and Em=440nm.
Keywords: Glucocerebrosidase, beta-glucosidase, Gaucher Disease, pharmacological chaperone, chaperone therapy, high throughput screening, glucocerebrosidase inhibitor, MLSMR, MLSCN, NIH Roadmap, qHTS and NCGC
For orientation: Quantitative high-throughput screening tests each substance at several concentrations.
For `O=S(=O)(c1ccc(Br)cc1)N1CCN(c2nc(-c3cccs3)nc3ccccc23)CC1`, the Potency was 0.794 µM (active).

For `COc1ccc(-c2nc(N3CCN(S(=O)(=O)c4ccc(F)cc4)CC3)c3ccccc3n2)cc1`, the Potency result is “inactive”.

Regarding `Cc1cc(C)cc(N(CC(=O)NC2CCC(C)CC2)S(=O)(=O)c2c(C)[nH]c(=O)[nH]c2=O)c1` (stereo not given), the Potency is 0.398 µM (active).

On to `Nc1nc(-c2ccccc2)c(N=Nc2ccc(Cl)cc2)s1`, for which the Potency result is “inactive”.

Turning to `O=S(=O)(c1cccc(Br)c1)N1CCN(c2nc(-c3cccs3)nc3ccccc23)CC1`, the Potency is 1.41 µM (active).

`COc1ccccc1C(=O)COC(=O)c1ccccc1OCC(=O)Nc1ccc(SC(F)F)cc1`: the Potency result was “inactive”.

As to `Cc1cc(N2CCOCC2)nc2ccc(NC(=O)C3CCC(C)CC3)cc12` (stereo not given), the Potency is 2.82 µM (active).

In the case of `O=S(=O)(c1ccc(F)cc1)N1CCN(c2nc(-c3ccccc3)nc3cc(Cl)ccc23)CC1`, the Potency result is “inactive”.

`COc1cc(OC)cc(C(=O)N[C@H](C(=O)OCC(=O)Nc2cccc(F)c2)C(C)C)c1`: the Potency entry is “inactive”.

For `O=S(=O)(c1ccc(OC(F)(F)F)cc1)N1CCN(c2nc(-c3cccs3)nc3ccccc23)CC1`, the Potency was 3.98 µM (active).

As for `O=C(COc1ccccc1C(=O)c1cnn(-c2ccccc2)c1)Nc1ccccc1`, the Potency result is “inactive”.

Regarding `Cc1cc(N2CCOCC2)nc2ccc(NC(=O)CCC3CCCC3)cc12`, the Potency was 3.16 µM (active).

In the case of `CC(=O)Nc1ccc(NC(=O)COc2ccccc2C(=O)Nc2cccc(Cl)c2Cl)cc1`, the Potency entry was “inactive”.

As to `O=S(=O)(c1ccccc1C(F)(F)F)N1CCN(c2nc(-c3ccccc3)nc3ccccc23)CC1`, the Potency is 1 µM (active).

`CCC(C)NC(=O)COC(=O)c1ccccc1OCC(=O)Nc1ccc(Br)cc1` (stereo not given): the Potency entry was “inactive”.

On to `O=S(=O)(c1ccc2c(c1)CCCC2)N1CCN(c2nc(-c3cccs3)nc3ccccc23)CC1`, for which the Potency was 0.282 µM (active).

For `CCN(CC)c1ccc(C(=O)Nc2ccc3nc(N4CCOCC4)cc(C)c3c2)cc1`, the Potency is 10 µM (active).

With `Cc1cc(N2CCN(c3ncccn3)CC2)nc2ccc(NC(=O)C3CCC(C)CC3)cc12` (stereo not given), the Potency is 11.2 µM (active).

Consider `Cc1cc(N2CCOCC2)nc2ccc(NC(=O)CCC(=O)NC3CCCCC3)cc12`, for which the Potency result was “inactive”.

As to `N=c1c2c(-c3ccccc3)c(-c3ccccc3)n(Cc3ccco3)c2ncn1CCCn1ccnc1`, the Potency is 12.6 µM (active).

With `O=S(=O)(c1ccc2c(c1)OCCO2)N1CCN(c2nc(-c3cccs3)nc3ccccc23)CC1`, the Potency was 0.141 µM (active).

Regarding `Cc1cc(N2CCCCC2)nc2ccc(NC(=O)C3CCC(C)CC3)cc12` (stereo not given), the Potency is 7.94 µM (active).

Take `COc1ccc(S(=O)(=O)N2CCN(c3nc(-c4cccs4)nc4ccccc34)CC2)cc1`: the Potency is 0.355 µM (active).

For the compound `O=S(=O)(c1ccccc1C(F)(F)F)N1CCN(c2nc(-c3cccs3)nc3ccccc23)CC1`, the Potency was 0.224 µM (active).

On to `O=S(=O)(c1ccccc1)N1CCN(c2nc(-c3cccs3)nc3ccccc23)CC1`, for which the Potency was 0.316 µM (active).

Take `COc1ccccc1NC(=O)COc1ccccc1C(=O)Nc1ccccc1`: the Potency result is “inactive”.

As for `O=[N+]([O-])c1ccccc1S(=O)(=O)N1CCN(c2nc(-c3ccccc3)nc3ccccc23)CC1`, the Potency was 4.47 µM (active).

Regarding `O=S(=O)(c1ccc(Cl)cc1)N1CCN(c2nc(-c3cccs3)nc3ccccc23)CC1`, the Potency was 1.58 µM (active) and 355 nM (active).

Regarding `O=S(=O)(c1ccc(F)cc1)N1CCN(c2nc(-c3cccs3)nc3cc(Cl)ccc23)CC1`, the Potency result is “inactive”.

As for `CCCNC(=O)COC(=O)c1ccccc1OCC(=O)Nc1ccc(Br)cc1`, the Potency result was “inactive”.

As to `O=S(=O)(c1ccccc1Cl)N1CCN(c2nc(-c3cccs3)nc3ccccc23)CC1`, the Potency was 0.794 µM (active).

On to `O=S(=O)(c1ccc(F)cc1)N1CCN(c2nc(-c3cccs3)nc3ccccc23)CC1`, for which the Potency was 0.794 µM (active).

As for `O=S(=O)(c1ccc2ccccc2c1)N1CCN(c2nc(-c3cccs3)nc3ccccc23)CC1`, the Potency was 0.251 µM (active).

As for `O=C(Nc1cnn(Cc2ccc(F)cc2)c1)c1cnn2c(C(F)F)cc(-c3ccccc3)nc12`, the Potency result is “inactive”.

As to `CCOc1ccccc1NC(=O)CN(c1ccc(C)cc1)S(=O)(=O)c1c(C)noc1C`, the Potency result was “inactive”.

Regarding `CC(C)(C)C(=O)OCCNc1nc(-c2ccccc2)nc2ccccc12`, the Potency was 2.24 µM (active).

`O=C(Nc1cc(Br)ccc1O)c1cnn2c(C(F)F)cc(C3CC3)nc12`: the Potency result was “inactive”.

With `O=C(Nc1nccs1)c1ccc(NS(=O)(=O)c2ccc(Cl)cc2)cc1`, the Potency entry is “inactive”.

In the case of `O=C(/C=C/c1ccc(O)cc1)c1ccc(O)cc1O`, the Potency was 3.98 µM (active).

`O=C(CSc1nccc(-c2cccs2)n1)Nc1cccc(Cl)c1`: the Potency entry is “inactive”.
